Reference: PubChem BioAssay (NCATS)
Results filed as inconclusive are left out. Activity calls are given as the source filed them. Calls follow the shape of the dose curve; as a rule, active = well fitted curve in the direction sought with a large enough effect; inconclusive = small, poorly fitted or top-dose-only effect, or another doubt; inactive = no such curve, though single readings can be large; an effect the other way counts as inactive or inconclusive. *1 amine or outer side, *2 acyl side, *3 side chain or, on linkers, in order; H or OH if unused. Where a SMILES comes first, the peptide text is derived from it. Bridges are numbered along the chain shown (N, C = ends). [ ]: non-standard residue; d: D form. The star is where a group is joined. ξ: configuration not given here. ξhTyr(3S-OH,4S-OH,3'-OSO3H) = NC(C(=O)O)[C@H](O)[C@@H](O)c1ccc(O)c(OS(=O)(=O)O)c1; Orn(4R-OH,5R-OH) = O=C([C@H](C[C@@H](O)[C@@H](O)N[*:3])N[*:1])[*:2]; X2 = CCCCCOc1ccc(-c2cc(-c3ccc(C(=O)*)cc3)no2)cc1; X3 = C[C@H]1CN([*:1])C(C(=O)[*:2])[C@H]1O; ξGln(3R-OH) = NC(=O)C[C@@H](O)C(N)C(=O)O; ξPro(4R-OH) = O=C(O)C1C[C@@H](O)CN1; ξThr(3R) = C[C@@H](O)C(N)C(=O)O

Legend:
[1] = tested on: CRL-7250; assay: Cytotoxic Profiling of Annotated Libraries Using Quantitative High-Throughput Screening (AID 1296008); details: Five cell lines viability, CellTiter-Glo ATP luminescence, 48-72 h; max response: hits give low values; also: nearly all actives have a fitted effect of over 60% in size; as to max response: % is scaled to controls: 0 for no effect and ±100 for the full control effect
In short: (§1)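 Cytotoxicity was measured as CellTiter-Glo ATP luminescence, read after 10 min at room temperature. Compound treatment of the cells lasted 48 or 72 hr at 37 degrees Celsius in a qHTS format.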

[2] = tested on: HEK293; assay: as above; details: Five cell lines viability, CellTiter-Glo ATP luminescence, 48-72 h; max response: hits give low values
In short: as §1

[3] = tested on: HaCat; assay: as above; details: Five cell lines viability, CellTiter-Glo ATP luminescence, 48-72 h; max response: hits give low values
In short: as §1

[4] = tested on: KB-3-1; assay: as above; details: Five cell lines viability, CellTiter-Glo ATP luminescence, 48-72 h; max response: hits give low values
In short: as §1

[5] = tested on: NIH3T3; assay: as above; details: Five cell lines viability, CellTiter-Glo ATP luminescence, 48-72 h; max response: hits give low values
In short: as §1

[6] = tested on: HACAT; assay: qHTS assay to identify novel small-molecules to repurpose for Merkel cell carcinoma treatment (AID 1296009); details: MCC and control cell lines, CellTiter-Glo viability, 72 h; at 44.8 µM (top of the series) unless noted; also: nearly all actives have a fitted effect of over 60% in size
In short: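 After compound transfer in DMSO, plates were kept 72 hr at 37 degree celsius. Luminescent ATP signal from CellTiter-Glo served as viability measure, normalized against DMSO and no-cell controls.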

[7] = tested on: C33A; assay: Primary qHTS to identify gynecologic anti-cancer compounds using libraries of approved drugs and bioactive compounds (AID 1345084); details: Gynecologic cancer cell panel viability, ATPlite luminescence, 48 h; series mostly up to 57.5 µM; also: % is scaled to controls: 0 for no effect and ±100 for the full control effect; nearly all actives have a fitted effect of over 55% in size
In short: (§2)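 Luminescence from the ATPlite ATP-monitoring reagent indicates viable cell number; lower signal means cytotoxicity. Cells received compound 16 h after seeding and were exposed for 48 h across five concentrations.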

[8] = tested on: CAOV3; assay: as above; details: Gynecologic cancer cell panel viability, ATPlite luminescence, 48 h; series mostly up to 57.5 µM
In short: as §2

[9] = tested on: CASKI; assay: as above; details: Gynecologic cancer cell panel viability, ATPlite luminescence, 48 h; series mostly up to 57.5 µM
In short: as §2

[10] = tested on: Es-2; assay: as above; details: Gynecologic cancer cell panel viability, ATPlite luminescence, 48 h; series mostly up to 57.5 µM
In short: as §2

[11] = tested on: HeLa; assay: as above; details: Gynecologic cancer cell panel viability, ATPlite luminescence, 48 h; series mostly up to 57.5 µM
In short: as §2

[12] = tested on: Hek293T; assay: as above; details: Gynecologic cancer cell panel viability, ATPlite luminescence, 48 h, control line for the selectivity index; series mostly up to 57.5 µM
In short: as §2

[13] = tested on: JEG-3; assay: as above; details: Gynecologic cancer cell panel viability, ATPlite luminescence, 48 h; series mostly up to 57.5 µM
In short: as §2

[14] = tested on: OV90; assay: as above; details: Gynecologic cancer cell panel viability, ATPlite luminescence, 48 h; series mostly up to 57.5 µM
In short: as §2

O=C(/C=C/c1ccccc1)O[C@@H]1[C@@H](CO)O[C@@](CO)(O[C@H]2O[C@H](CO)[C@@H](O)[C@H](O)[C@H]2O)[C@H]1O
inactive: outcome [1] | max response [2] 0.967% | outcome [3] | max response [4] -2.31% | max response [5] 2.88% | outcome [6] inactive [at 17.4 µM] | Potency [7] | Potency [8] | outcome [9] | Potency [10] | Potency [11] | Potency [12] | Potency [13] | Potency [14]

Cc1nc(-c2cccnc2)sc1C(=O)Nc1ccccc1-c1cn2c(CN3CCOCC3)csc2n1
inactive: max response [1] -2.14% | max response [2] -4.67% | outcome [3] | max response [4] -10.4% | max response [5] -1.07% | outcome [6] | Potency [7] | Potency [8] | Potency [10] | Potency [11] | Potency [12] | Potency [13] | Potency [14]

COc1c(C)c(OCC(O)C(C)(C)O)cc2c1CNC2=O (stereo not drawn)
inactive: max response [1] 2.44% | max response [2] -3.96% | outcome [3] | max response [4] 5.28% | max response [5] -1.72% | outcome [6] | Potency [7] | Potency [8] | outcome [9] | Potency [10] | Potency [11] | Potency [12] | Potency [13] | Potency [14]

C=C(C)[C@@]1(O)C[C@@]2(C)C(=CC1=O)CC[C@@H](O)[C@@H]2C
inactive: max response [1] 3.28% | max response [2] 4.61% | outcome [3] | max response [4] -1.96% | outcome [5] | outcome [6] | Potency [7] | Potency [8] | outcome [9] | Potency [10] | Potency [11] | Potency [12] | Potency [13] | Potency [14]

CCCCCOc1ccc(-c2cc(-c3ccc(C(=O)N[C@H]4C[C@@H](O)[C@@H](O)NC(=O)C5[C@@H](O)[C@@H](C)CN5C(=O)C([C@H](O)CC(N)=O)NC(=O)C([C@H](O)[C@@H](O)c5ccc(O)c(OS(=O)(=O)O)c5)NC(=O)C5C[C@@H](O)CN5C(=O)C([C@@H](C)O)NC4=O)cc3)no2)cc1 (stereo partly drawn) (X2-[Orn(4R-OH,5R-OH)][ξThr(3R)][ξPro(4R-OH)][ξhTyr(3S-OH,4S-OH,3'-OSO3H)][ξGln(3R-OH)][X3]; lactam 1-C)
inactive: outcome [1] | max response [2] -7.85% | outcome [3] | outcome [4] | max response [5] 3.77% | outcome [6] inactive [at 17.4 µM] | Potency [7] | Potency [8] | Potency [10] | Potency [11] | Potency [12] | Potency [13] | Potency [14]

CC[C@@H]1C(=O)O[C@]23C=C[C@@H]4C(C(=O)OC)=CO[C@H](O[C@@H]12)[C@@H]43
inactive: max response [1] -23.4% | max response [2] -18.1% | outcome [3] | max response [4] -9.89% | max response [5] 1.97% | outcome [6] | Potency [7] | Potency [8] | Potency [10] | Potency [12] | Potency [14]

C=C(C)C1Cc2c(ccc3c2OCC(c2ccc(O)cc2O)C3)O1 (stereo not drawn)
inactive: max response [1] -23.3% | max response [2] -18.8% | outcome [3] | max response [4] -21.6% | max response [5] -8.17% | outcome [6] | Potency [7] | outcome [9] | Potency [10] | Potency [11] | Potency [12] | Potency [13] | Potency [14]

CC1(C)Oc2ncnc(N)c2N=C1c1ccc(C2CCC(CC(=O)O)CC2)cc1 (stereo not drawn)
inactive: max response [1] 3.48% | max response [2] 0.549% | outcome [3] | outcome [4] | max response [5] 0.325% | outcome [6] | Potency [7] | outcome [9] | Potency [10] | Potency [11] | Potency [12] | Potency [13] | Potency [14]

C[C@H]1[C@H](C)CC[C@]2(C(=O)O)CC[C@]3(C(=O)O)C(=CCC4[C@@]5(C)CC[C@H](O[C@@H]6O[C@@H](C)[C@H](O)[C@@H](O)[C@H]6O)C(C)(C)C5CC[C@]43C)[C@H]12 (stereo partly drawn)
inactive: outcome [1] | max response [2] -0.583% | outcome [3] | max response [4] -0.753% | max response [5] 4.82% | outcome [6] inactive [at 17.4 µM] | Potency [7] | Potency [8] | Potency [10] | Potency [11] | Potency [12] | Potency [13] | Potency [14]

C/C=C1\[C@H](O[C@@H]2O[C@H](CO)[C@@H](O)[C@H](O)[C@H]2O)OC=C(C(=O)OCCc2ccc(O)cc2)[C@H]1CC(=O)OCCc1ccc(O)cc1
inactive: max response [1] 0.139% | max response [2] -2.9% | outcome [3] | max response [4] -0.75% | max response [5] -3.77% | outcome [6] inactive [at 17.4 µM] | Potency [7] | Potency [8] | Potency [10] | Potency [11] | Potency [12] | Potency [14]

COC(=O)C1=COC(OC2OC(CO)C(O)C(O)C2O)C2C(COC(=O)/C=C/c3ccc(O)cc3)C(O)C(O)C12 (stereo not drawn)
inactive: outcome [1] | max response [2] 0.595% | outcome [3] | outcome [4] | max response [5] -5.08% | outcome [6] inactive [at 17.4 µM] | Potency [7] | Potency [8] | outcome [9] | Potency [10] | Potency [11] | Potency [12] | Potency [13] | Potency [14]

C[C@@H]1O[C@@H](O[C@H]2[C@H](O)[C@@H](O)[C@H](OC(=O)[C@]34CCC(C)(C)C[C@H]3C3=CCC5[C@@]6(C)CC[C@H](O[C@@H]7O[C@H](C(=O)O)[C@@H](O)[C@H](O)[C@H]7O)C(C)(C)C6CC[C@@]5(C)[C@]3(C)CC4)O[C@@H]2CO)[C@H](O)[C@H](O)[C@H]1O (stereo partly drawn)
inactive: outcome [1] | max response [2] -4.26% | outcome [3] | max response [4] -0.526% | max response [5] -1.98% | outcome [6] inactive [at 9.27 µM] | activity change, negative = cytotoxicity [7] -8.12% [at 11.6 µM] | activity change, negative = cytotoxicity [8] -25.2% [at 11.6 µM] | activity change, negative = cytotoxicity [9] 5.01% [at 11.6 µM] | activity change, negative = cytotoxicity [10] -1.51% [at 11.6 µM] | activity change, negative = cytotoxicity [11] -21.7% [at 11.6 µM] | activity change, negative = cytotoxicity [12] 10.3% [at 11.6 µM] | activity change, negative = cytotoxicity [13] -2.05% [at 11.6 µM] | activity change, negative = cytotoxicity [14] -2.03% [at 11.6 µM]
